A number with no mark means an inactive call. Activity calls are given as the source filed them.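 The calls were made as follows: active = inhibition above the hit cutoff set in the earlier primary screen (cut at about 27% in these data); inactive = the rest.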

The values that follow come from PubChem BioAssay.

Sequence of Protein phosphatase methylesterase 1 (Homo sapiens) (Q9Y570 whole entry, looked up): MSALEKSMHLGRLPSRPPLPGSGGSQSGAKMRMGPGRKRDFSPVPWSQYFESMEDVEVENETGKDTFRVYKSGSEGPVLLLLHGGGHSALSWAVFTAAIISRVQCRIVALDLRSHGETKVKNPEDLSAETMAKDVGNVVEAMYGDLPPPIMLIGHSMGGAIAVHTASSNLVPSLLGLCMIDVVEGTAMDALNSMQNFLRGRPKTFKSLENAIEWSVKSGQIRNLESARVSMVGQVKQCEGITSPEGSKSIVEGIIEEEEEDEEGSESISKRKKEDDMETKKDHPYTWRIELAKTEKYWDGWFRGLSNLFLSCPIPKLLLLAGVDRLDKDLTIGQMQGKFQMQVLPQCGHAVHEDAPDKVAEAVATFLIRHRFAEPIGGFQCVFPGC

This assay has as its target Protein phosphatase methylesterase 1 (Homo sapiens) (UniProt Q9Y570). Kind of assay: PME-1 inhibitor activity retest, confirmation, biochemical, fluorescence polarization, FP-Rh probe, triplicate (AID 2171).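 Also: 0% = enzyme with DMSO and 100% = wells lacking PME-1.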 The following applies: recombinant PME-1, FP-Rh probe fluorescence polarization; at 5.9 µM; active compounds read high. In general terms: Polarisation of emitted light reports the rotation of a fluorescent probe.
As a reminder, the inhibition is the relative decrease from the control value, in per cent. For the compound `Cc1[nH]c2c(C(=O)N3CCCC(CCC(=O)NCc4ccccc4F)C3)cccc2c1C` (stereo not given), the inhibition was 39.7% (active).
Turning to `Cc1c(O)ccc(/C(Cc2ccc3ccccc3n2)=N\O)c1O`, the inhibition was 53.5% (active).
As for `COc1ccc(CCn2c(N)c(C#N)c3nc4ccccc4nc32)cc1OC`, the figure is 25.9%; as for `CC(=O)c1c(C)n(-c2ccc(N(C)C)cc2)c2ccc(OCC(N)=O)cc12`, 23.7%; as for `CCN(CC)C(=O)C1c2ccccc2Oc2ccccc21`, 7.22%.
The value for `COc1ccc(NC(=O)Nc2cccc([N+](=O)[O-])c2)cc1Cl` was 2.05%; that for `O=C(N/N=C/c1c[nH]c2ccccc12)c1cc(-c2ccc3ccccc3c2)n[nH]1` was 10.8%.
`COc1cccc(N=Nc2c(=O)[nH]n3c(=O)c4c([nH]c23)CCC4)c1`: the inhibition was 36.8% (active).
As for `COc1cc(/C=N/Nc2nc(-c3ccc(S(=O)(=O)N(C)C)cc3)cs2)ccc1O`, the figure is 19.7%; as for `COc1ccc2ccc3c(c2c1)N=C[C@]1(O3)N(C)c2ccccc2C1(C)C`, 5.96%; as for `O=C1C(CSCc2ccccc2)NC(=S)N1c1ccccc1` (stereo not given), 5.6%.
Regarding `CCn1cc(C(=O)NCCCN2CCC(C)CC2)c(=O)c2cc(S(=O)(=O)N(C)C3CCCCC3)ccc21`, the inhibition is 31.6% (active).
The value for `Cn1c(O)c(/C=N/NC(=O)c2cc3ccccc3cc2O)c2ccccc21` was 58.7% (active).
With `Oc1[nH]c2ccccc2c1C=Nc1ccc2c(c1)OCO2`, the inhibition is 23.6%.
Take `O=C(Nc1cccc(-c2csc(Nc3ccccc3)n2)c1)c1cc([N+](=O)[O-])cc(C(F)(F)F)c1`: the inhibition is 23%.
On to `CSc1nsc(/C=C/Nc2ccc(O)cc2C)c1C#N`, for which the inhibition was -1.46%.
`O=[N+]([O-])c1cccc(N/N=C/c2cccc(O)c2O)c1`: the inhibition was 32.9% (active).
With `Oc1c(Br)cc(C=Nc2ccc3nc(-c4ccccc4)[nH]c3c2)c(O)c1Br`, the inhibition is 5.82%.
As for `COc1ccccc1NS(=O)(=O)c1cccc(-n2c(O)c(C=Nc3ccccc3C(=O)O)c3ccccc3c2=O)c1`, the figure is 85.7% (active); as for `Oc1ccc(/C=N/Nc2ccnc3cc(Cl)ccc23)c(O)c1`, 19%; as for `Cc1cc2nc3c(=O)n(CCc4ccccc4)c(=O)[nH]c3nc2cc1N`, 44.2% (active).
As to `Oc1ccc(/C=N/Nc2cccc3cccnc23)c(O)c1`, the inhibition was 82.7% (active).
Regarding `Cc1ccc(NC(=O)COc2cccc(/C=C3\SC(=S)N(CCC(=O)O)C3=O)c2)cc1Cl`, the inhibition was 26%.
On to `O=c1[nH]c(C2CCCN(S(=O)(=O)c3ccccc3)C2)nc2c1nnn2Cc1ccccc1` (stereo not given), for which the inhibition is 22.6%.
Regarding `Oc1ccccc1C1Nc2cccc3cccc(c23)N1`, the inhibition was 24.4%.
As for `CC(C)c1ccc2c(c1)C1(NN=C(c3ccccc3)S1)C(=O)N2` (stereo not given), the figure is 33.9% (active).
For the compound `Cc1cc(Br)ccc1N=C1NC(=O)CS1`, the inhibition is -3.07%.
On to `N#CCCN(CCC#N)C(=O)C1c2ccccc2Oc2ccccc21`, for which the inhibition was -4.23%.
Turning to `Cc1cccc(NC(=O)CN2C(=O)S/C(=C\c3ccc(O)c([N+](=O)[O-])c3)C2=O)c1`, the inhibition is 24.7%.
As for `CCOC(=O)Cc1csc(NC(=O)c2sc3nc4c(C)cc(C)cc4cc3c2N)n1`, the figure is 23.4%; as for `COc1ccc2oc(C(=O)OCC(=O)N3CCN(S(=O)(=O)c4ccc(C)cc4)CC3)c(C)c2c1`, 17.9%; as for `O=C(COC(=O)CCCN1C(=O)c2cccc3cccc(c23)C1=O)Nc1ccc(Cl)cc1`, 22.7%.
For the compound `COc1ccc(C(=O)c2oc3ccc(OC)cc3c2N)cc1`, the inhibition was 29.6% (active).
As for `O=C1Nc2ccccc2/C1=N\N=C\C1=C(N2CCOCC2)C(=C\c2ccccc2)/CC1`, the inhibition was 24%.
As for `COc1cc2c(c(OC)c1OC)-c1ccc(NC(=O)c3ccc(F)cc3)c(=O)cc1[C@@H](NC(C)=O)CC2`, the figure is 0.65%; as for `O=C(CNc1ccccc1)N/N=C/c1c(O)ccc2ccccc12`, 17.1%; as for `N#CC(C#N)=NNc1ccc(S(=O)(=O)N2CCCCC2)cc1`, 14.8%.
`CCc1ccc(S(=O)(=O)/N=C2\C=C(Nc3cccc(C(=O)O)c3)C(=O)c3ccccc32)cc1`: the inhibition was 38.4% (active).
Consider `Cc1ccc(C(=O)COC(=O)c2cccc(NC(=O)c3ccc([N+](=O)[O-])cc3[N+](=O)[O-])c2)cc1`, for which the inhibition is -3.98%.
As for `CCc1ccc2[nH]c(O)c(N=NC3=NC(=O)CS3)c2c1`, the figure is 44% (active).
